# Experimental data taken from PubChem BioAssay AID2284104 (EPA ToxCast).
# The source made the active and inactive calls. The calls were made as follows: active = hit-call score of the fitted dose curve at least 0.9, where 1 is the maximum; inactive = score below 0.9.
# Target: human PRAK CAMK Kinase, MAPKAPK5 (gene 8550) (UniProt Q8IW41)
# Experiment: ERF_TW_ENZ_hMAPKAPK5: Eurofins (ERF) Enzymatic Radiometric [10 uM ATP] LeadHunter Assay for human PRAK CAMK Kinase
# Method: ERF_TW_ENZ_hMAPKAPK5 is a biochemical, single-readout assay that uses extracted gene-proteins in a cell-free assay. Measurements were taken 0.5 hour after chemical dosing in a 96-well plate. See PRAK Human CAMK Kinase Enzymatic Radiometric Assay [10 uM ATP], Panlabs.ERF_TW_ENZ_hMAPKAPK5 is an assay component calculated from the ERF_TW_ENZ_hMAPKAPK5 assay. It is designed to measure enzyme activity using a type of enzyme reporter as detected by scintillation counting with radiometry technology.Data from the assay component ERF_TW_ENZ_hMAPKAPK5 was analyzed at the assay endpoint, ERF_TW_ENZ_hMAPKAPK5, in the positive analysis fitting direction relative to DMSO as the negative control and baseline of activity. Using a type of enzyme reporter, loss-of-signal activity can be used to understand changes in enzymatic activity as they relate to gene MAPKAPK5. To generalize the intended target to other relatable targets, this assay endpoint is annotated to the kinase intended target family, where the subfamily is serine/threonine kinase.
# Human recombinant protein kinase PRAK expressed in insect Sf21 cells is used. Test compound is preincubated with 0.44 U/ml enzyme in modified MOPS buffer pH 7.2 for 15 minutes at 37C. […] An aliquot is removed and counted to determine the amount of [32P]PRAK substrate. […]
# Chain of human PRAK CAMK Kinase, MAPKAPK5 (gene 8550) (Q8IW41 whole entry, looked up): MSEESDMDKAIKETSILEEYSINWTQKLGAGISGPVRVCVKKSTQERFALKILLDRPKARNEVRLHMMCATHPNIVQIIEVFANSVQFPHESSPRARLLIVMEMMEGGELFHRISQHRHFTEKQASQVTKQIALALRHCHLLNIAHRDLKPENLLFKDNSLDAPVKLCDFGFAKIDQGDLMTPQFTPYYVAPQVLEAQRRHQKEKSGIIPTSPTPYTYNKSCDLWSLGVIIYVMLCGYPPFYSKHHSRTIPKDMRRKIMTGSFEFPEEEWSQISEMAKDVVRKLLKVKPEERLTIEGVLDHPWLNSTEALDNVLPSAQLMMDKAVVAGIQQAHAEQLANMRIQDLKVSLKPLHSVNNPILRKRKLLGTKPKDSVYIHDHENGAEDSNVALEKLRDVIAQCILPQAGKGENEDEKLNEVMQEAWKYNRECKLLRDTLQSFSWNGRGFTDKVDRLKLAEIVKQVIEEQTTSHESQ
row,SMILES,AC50
1,O=C(/C=C/c1ccc(O)cc1)CC(=O)/C=C/c1ccc(O)cc1,1.02 µM (active)
